Inconclusive results are not listed. Entries that show only a call come without a potency. Values without a mark were called inactive. Active and inactive are the calls of the source. Unless noted, the call rests on the fitted dose curve; in most records, active means well fitted curve in the direction sought with a large enough effect; inconclusive means small, poorly fitted or top-dose-only effect, or another doubt; inactive means no such curve, though single readings can be large; an effect the other way counts as inactive or inconclusive.
Columns and labels:
[1] = qHTS for Inhibitors of Plasmodium falciparum (DD2) proliferation (AID 504314); further: potency means the concentration at half of the fitted maximal effect;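 on activity, negative = inhibition: parasite DNA measured by SYBR Green fluorescence after red cell lysis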
In short: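 Parasite proliferation measured as SYBR Green signal from Plasmodium DNA, mature erythrocytes lacking DNA. 72 h incubation, 37C; activity scaled between vehicle and 0.29 uM artemisinin, with correction from vehicle-only plates.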

[2] = qHTS for Inhibitors of Plasmodium falciparum (GB4) proliferation (AID 504315); further: nearly all actives have a fitted effect of over 50% in size; further: potency means the concentration at half of the fitted maximal effect
In short: (§1)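 Parasite growth measured as SYBR Green DNA fluorescence (ex 485, em 535 nm) after overnight lysis following 72 h culture at 37 °C, 0.3% parasitemia, 2.5% hematocrit. Values normalized against DMSO and 0.29 uM artemisinin controls, with plate-stack correction.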

[3] = qHTS for Inhibitors of Plasmodium falciparum (HB3) proliferation (AID 504318); further: nearly all actives have a fitted effect of over 60% in size; further: potency means the concentration at half of the fitted maximal effect
In short: as §1

[4] = qHTS for Inhibitors of Plasmodium falciparum (CP250) proliferation (AID 504320)
In short: as §1

[5] = target: Atrial natriuretic peptide receptor 1 (Homo sapiens) (UniProt P16066); test: Natriuretic polypeptide receptor (hNpr1) antagonism - Pilot CMLD screen (AID 1347052; calls by dose curve;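 further: HEK293 cells with hNpr1 stimulated by hNppA peptide at 0.1 nM; cGMP level read as GloSensor luciferase luminescence after agonist stimulation; series mostly up to about 9.2 µM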)
Chain of Atrial natriuretic peptide receptor 1 (Homo sapiens) (P16066 whole entry, looked up): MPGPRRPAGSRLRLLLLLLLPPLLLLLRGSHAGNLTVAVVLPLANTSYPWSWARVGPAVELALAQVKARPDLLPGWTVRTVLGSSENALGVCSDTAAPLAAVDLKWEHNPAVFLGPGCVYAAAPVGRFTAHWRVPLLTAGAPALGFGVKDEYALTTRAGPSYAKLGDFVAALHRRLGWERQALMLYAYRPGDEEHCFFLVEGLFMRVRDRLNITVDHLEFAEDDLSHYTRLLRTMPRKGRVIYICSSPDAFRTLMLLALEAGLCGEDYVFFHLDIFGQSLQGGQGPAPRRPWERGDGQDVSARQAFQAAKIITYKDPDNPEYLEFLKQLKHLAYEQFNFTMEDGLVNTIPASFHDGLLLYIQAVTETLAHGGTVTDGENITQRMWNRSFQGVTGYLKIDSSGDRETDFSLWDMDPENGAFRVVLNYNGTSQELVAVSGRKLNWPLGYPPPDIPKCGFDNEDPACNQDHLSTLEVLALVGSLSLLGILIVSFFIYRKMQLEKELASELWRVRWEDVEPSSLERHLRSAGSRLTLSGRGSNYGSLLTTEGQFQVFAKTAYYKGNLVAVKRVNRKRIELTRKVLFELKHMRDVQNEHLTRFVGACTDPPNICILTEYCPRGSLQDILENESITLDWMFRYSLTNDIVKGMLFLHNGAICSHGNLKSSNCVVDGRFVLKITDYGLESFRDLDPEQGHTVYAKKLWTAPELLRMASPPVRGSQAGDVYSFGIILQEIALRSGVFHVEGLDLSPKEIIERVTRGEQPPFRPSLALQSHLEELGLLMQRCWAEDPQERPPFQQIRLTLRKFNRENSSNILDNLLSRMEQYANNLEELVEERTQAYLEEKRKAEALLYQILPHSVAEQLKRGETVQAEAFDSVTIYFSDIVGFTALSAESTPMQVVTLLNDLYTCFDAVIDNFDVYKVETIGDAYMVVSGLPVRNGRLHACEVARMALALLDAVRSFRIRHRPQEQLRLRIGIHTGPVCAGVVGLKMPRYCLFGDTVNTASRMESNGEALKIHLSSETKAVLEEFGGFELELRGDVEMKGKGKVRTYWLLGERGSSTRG

| SMILES | Potency [1] | Potency [2] | Potency [3] | Potency [4] | Potency [5] | activity, negative = inhibition [1] |
| --- | --- | --- | --- | --- | --- | --- |
| C#CC1(O)C2C=C(OC)C(=O)C1C(c1ccccc1)C2C (stereo not drawn) | inactive | inactive | inactive | inactive | inactive | – |
| CC1(OC(=O)C2CCCC2)C(=O)C=C2C=C(c3ccc(C#N)cc3)OC=C2C1=O (stereo not drawn) | inactive | inactive | inactive | inactive | inactive | – |
| COc1ccc(-c2nc3c(c4c2C[C@H](c2ccccc2)OC4)CN(C(=O)NCc2ccco2)CC3)c(C)c1 | – | inactive | inactive | inactive | inactive | -0.324% [at 1.12 µM] |
| CCCCC1=CC2=C(c3ccco3)C(=O)C(C)(OC(=O)c3ccc(OC)cc3)C(=O)C2=CN1c1ccc(OC)cc1 (stereo not drawn) | – | inactive | inactive | inactive | inactive | -0.773% [at 1.12 µM] |
| CCN1C(=O)[C@@H]2[C@H]3[C@H](O)[C@H](O)CC(=NO[C@H](C)c4cn([C@@H]5COC[C@@H]5O)nn4)[C@@H]3CC[C@H]2C1=O | inactive | inactive | inactive | inactive | inactive | – |
| C=CC[C@@H]1C=C[C@H](ON=C[C@@H](N[S+](=O)([O-])c2ccc(C)cc2)[C@H](C)C=CCC(=O)OC)[C@H](CO)O1 | inactive | inactive | inactive | inactive | inactive | – |
| C#CCCCON=C1C[C@@H](O)[C@@H](O)[C@@H]2[C@H]3C(=O)N(C(C)(C)C)C(=O)[C@@H]3CC[C@H]12 | inactive | inactive | inactive | inactive | inactive | – |
| CC1(OC(=O)c2cnc3ccccc3n2)C(=O)C=C2C=C(c3ccc(C#N)cc3)OC=C2C1=O (stereo not drawn) | inactive | inactive | inactive | inactive | inactive | – |
| COC(=O)CC=C1c2ccccc2[C@@H](OC)[C@@H]1C | inactive | inactive | inactive | inactive | inactive | – |
| COCC=CC1=CC2=CC(=O)C(C)(OC(=O)c3cnc4ccccc4n3)C(=O)C2=CN1CC(C)C (stereo not drawn) | inactive | inactive | inactive | inactive | inactive | – |
| C=CCNC(=O)N1CCc2nc(CCCC)c3c(c2C1)CO[C@@H](C)C3 | inactive | inactive | inactive | inactive | inactive | – |
| CC(C)[C@@H](OCc1ccccc1)[C@H](C)C=NOC[C@@H](C)[C@H](OCc1ccccc1)C(C)C | inactive | inactive | inactive | inactive | inactive | – |
| COC(=O)NCC=Cc1nc(CCCO)co1 | inactive | inactive | inactive | inactive | inactive | – |
| COC(=O)C1=C2C=C(C)CC(C)N2C(=O)NC1c1ccccc1 (stereo not drawn) | inactive | inactive | inactive | inactive | inactive | – |
| COC(=O)N[C@@H](c1ccc(Cl)cc1)C(C(C)=O)C(=O)OC (stereo partly drawn) | inactive | inactive | inactive | inactive | inactive | – |
| O=S(=O)(CCc1ccccc1)c1ccccc1 | inactive | inactive | inactive | inactive | inactive | – |
| CC(C)=CCN1C(=O)[C@]2(O[C@H](COc3ccccc3)CC3=CCCC32)c2c(Br)cccc21 (stereo partly drawn) | 3780 nM (active) | 1900 nM (active) | 1900 nM (active) | – | inactive | – |
| C=CC[C@@](C(C)=O)(C(=O)OC)[C@@H](NC(=O)OC)c1ccccc1 | inactive | inactive | inactive | inactive | inactive | – |
| COC(=O)NC(C=Cc1ccccc1)C(C(C)=O)C(=O)OC (stereo not drawn) | inactive | inactive | inactive | inactive | inactive | – |
| COc1ccc(C(=O)[C@]2(C)C=C(c3ccc(OC)cc3)[C@H](C)C2)cc1 | inactive | inactive | inactive | inactive | inactive | – |
| C[C@H]1CC[C@H]2C(=O)N[C@H](Cc3ccccc3)C(=O)N2[C@H]1c1ccccc1 | inactive | inactive | inactive | inactive | inactive | – |
| CC(=O)C1=CN(CCc2c[nH]c3ccccc23)C(=O)NC1c1ccccc1 (stereo not drawn) | inactive | inactive | inactive | inactive | inactive | – |
| C=C(C(C)=O)C(O)c1ccc(C(F)(F)F)cc1 (stereo not drawn) | inactive | inactive | inactive | inactive | inactive | – |
| Cc1ccc(C(O)C2=CCCC2=O)cc1 (stereo not drawn) | inactive | inactive | inactive | – | inactive | – |
| CC(=O)OC[C@H]1O[C@H](CCON=C(C)CCN2CCCCc3nc(C)c(C)cc32)C=C[C@H]1OC(C)=O | inactive | inactive | inactive | inactive | inactive | – |
| CCCCCCCc1cc2ccccc2c2c(C(=O)OC)c(C(=O)OC)c(C(=O)OC)n12 | inactive | inactive | inactive | inactive | inactive | – |
| COc1ccc(COC(=O)NN=C2C[C@@H](O)[C@@H](O)[C@@H]3[C@H]4C(=O)N(c5ccc(F)cc5F)C(=O)[C@@H]4CC[C@H]23)cc1 | inactive | inactive | inactive | inactive | inactive | – |
